# Screen size: about 360,000 compounds; about 3,700 (1%) were called active. Not shown: some 2% with an inconclusive outcome.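 Rule for the calls: active = normalized GFP-positive differentiation at or above the plate's own cutoff, the solvent-only control mean plus 3 SD; inconclusive = no clear call, values can overlap the other calls; inactive = the rest.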 Many of the other results were omitted from the sample, so actives are more common in it than they were. Where a SMILES comes first, the peptide text is derived from it. The star is where a group is joined. OPac = O=C(CO*)c1ccccc1; Bz = O=C(c1ccccc1)*
# Test: induction of myeloid progenitor differentiation, primary screen, cell-based, flow cytometry, MLPCN library (AID 624256);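 for GFP+ MAC1+ double positive: cells exposed to compound for four days before flow analysis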;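 for normalized GFP-positive differentiation: cells exposed to compound for four days before flow analysis; 0% = DMSO wells and 100% = fulvestrant positive control at 5 µM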
# Conditions: ER-HoxA9 myeloid progenitors, lysozyme-GFP differentiation, at 10 µM; GFP+ MAC1+ double positive: measured here: differentiation confirmed by MAC1 staining, stronger effect = higher value; normalized GFP-positive differentiation: stronger effect = higher value
Structure (SMILES),GFP+ MAC1+ double positive [%],outcome,normalized GFP-positive differentiation
CCOC(=O)c1cc(-c2nnc(-c3cc(OC)c(OC)c(OC)c3)o2)c(C)nc1C,0.3,inactive,–
COC(=O)c1ccc2nc(-c3ccc(OC)c(OC)c3)c(Cc3ccccc3)n2c1,0.7,inactive,–
CCCCc1nc2ccc(F)cc2cc1C,0.5,inactive,–
COC(=O)C1C(=O)c2c([nH]c(C(=O)OCCSC)c2C)CC1C (stereo unspecified),3.1,inactive,–
CCCCCCN1CCN(C2CN(Cc3cn(CCCCCC)nn3)S(=O)(=O)C2)CC1 (stereo unspecified),0.5,inactive,–
Cc1ccc(Cn2cc(CN3CC(N4CCN(C)CC4)CS3(=O)=O)nn2)cc1 (stereo unspecified),1,inactive,–
NCCCNC(=S)NCCCN(Cc1ccc(Cl)cc1)c1ccc(Br)cn1,0.9,inactive,–
O=C(CCC(=O)Nc1ccccc1)N/N=C/c1ccccc1F,0.1,inactive,–
CC(C)(C)OC(=O)CNC(=O)c1[nH]cnc1C(=O)N[C@@H](Cc1ccccc1)C(=O)OCc1ccccc1,10,–,21.4% (active)
COc1cccc(NC(=O)[C@H](Cc2c[nH]c3ccccc23)NC(=O)[C@@H]2Cc3ccccc3CN2)c1,5.1,–,8.43% (active)
CCOc1ccc(CCN2C(=S)N([C@@H](CC(C)C)CN3CCC[C@@H]3CN3C(=S)NC[C@@H]3Cc3ccc(O)cc3)C[C@@H]2Cc2ccc(O)cc2)cc1,0.7,inactive,–
CCCCOCCCNC(=O)C[C@@H]1C[C@@]2(C(=O)OC)CCCCC=C2N(CCC2=CCCCC2)C1=O,1.3,inactive,–
O=C1Nc2ccc(Br)cc2/C1=N/N=C/C1=C(N2CCOCC2)C(=C\c2ccccc2)/CC1,0.4,inactive,–
COc1cc(OC)cc(-c2nc3ccccc3c(=O)n2NC(=O)c2cccnc2Cl)c1,0.9,inactive,–
COC(=O)[C@@]12C[C@@H](CC(=O)NCCCCc3ccccc3)C(=O)N(Cc3ccccc3)C1=CCC(C)(C)C2,3.1,inactive,–
CCOC(=O)[C@]12CCCC=C1N(CCC1=CCCCC1)C(=O)[C@H](CC(=O)N1CCN(C(=O)c3ccco3)CC1)C2,2.3,inactive,–
CC(C)OC(=O)C(C#N)c1nc2ccccc2nc1N1CCN(Cc2ccccc2)CC1 (stereo unspecified),0.7,–,12.1% (active)
CCCCCCCCN1C(=O)[C@H](CC(=O)NCC23CC4CC(CC(C4)C2)C3)C[C@@]2(C(=O)OC)CCCCC=C12,1,inactive,–
COc1ccc(-c2csc3ncnc(N4CCN(S(=O)(=O)c5ccccc5C#N)CC4)c23)cc1,1.7,inactive,–
CN1C(=O)c2cccc3c(N)ccc(c23)C1=O,1.9,–,96.2% (active)
O=C(Nc1ccccc1C(=O)N1CCCCCC1)c1ccccc1Cl,0.1,inactive,–
Cc1[nH]c2ccccc2c1C(=O)c1cc([C@H](NC(=O)OC(C)(C)C)C(C)C)sc1N,1,inactive,–
Cc1ccc(C(=O)OCC(=O)N2CCCCCC2)cc1S(=O)(=O)N1CCOCC1,0.9,inactive,–
CCCCn1c(N)c(N(CCOC)C(=O)c2cccc(S(=O)(=O)N3CCCCC3)c2)c(=O)[nH]c1=O,0.5,inactive,–
Cc1cccc(C)c1NC(=O)C(c1cccc(F)c1)N1CCN(C)CC1 (stereo unspecified),2.3,inactive,–
CN(CC(=O)Nc1cccc(F)c1)C(=O)CC1CCCC1,0.8,inactive,–
CC(=O)N1Cc2cc(C(=O)NCc3cccc(F)c3)nc(-c3cccc(C4=CCCCC4)c3)c2[C@H]1CCO,1.2,inactive,–

Structure (SMILES),GFP+ MAC1+ double positive [%],outcome,normalized GFP-positive differentiation
COc1ccc(C(=O)C[n+]2ccc(C)cc2)cc1,0.2,inactive,–
COC(=O)C(C)NC(=O)COc1ccc2ccccc2c1 (stereo unspecified),1.3,inactive,–
Cc1ccc(Nc2cc(C)nc3c(C)ccc([N+](=O)[O-])c23)cc1,8.4,–,156% (active)
O=c1c2c(-c3ccccc3)ccnc2[nH]n1-c1ccccc1,0.5,inactive,–
Cc1ccc(-c2ccnc3[nH]n(-c4ccccc4)c(=O)c23)cc1,0.4,–,17.5% (active)
COc1ccc(C(=O)C(OP(=O)(OC)OC)c2ccccc2OC)cc1 (stereo unspecified),2,inactive,–
CN[C@H]1C[C@H]2c3cc(Oc4ccccc4C)ccc3CCN2C(=O)[C@H]1[C@H](C)O,0.2,inactive,–
CC(=O)Nc1cc(-c2ccccc2N(C)C)cn2c(-c3ccc(F)c(Cl)c3)cnc12,1,inactive,–
CCOC(=O)C1=CCC(c2ccc(F)cc2)N(S(=O)(=O)c2ccc(C)cc2)C1 (stereo unspecified),0.9,inactive,–
Cc1ccccc1OCC(=O)NCC(=O)OCC(=O)c1ccc2ccccc2c1,3.6,–,24.5% (active)
CCOC(=O)C1=C(CN2CCc3ccccc32)NC(=O)NC1c1cc(C)ccc1C (stereo unspecified),0.5,inactive,–
CN(CC(=O)Nc1ccc(Cl)c(C(F)(F)F)c1)C(=O)CCC(=O)c1ccccc1,1,inactive,–
Cc1ccc(Nc2nc(Cl)c(C=O)s2)cc1,1.3,–,146% (active)
CCOC(=O)N1CCN(C(=O)C[C@@H]2C[C@@]3(C(=O)OC)CC(C)(C)CC=C3N(Cc3ccco3)C2=O)CC1,1.2,inactive,–
COc1cc(NC(=O)c2cccs2)ccc1NC(=O)c1ccccc1Cl,0.6,inactive,–
O=C(CNC(=O)c1ccccc1)NCC(=O)OCC(=O)c1ccccc1 (Bz-Gly-Gly-OPac),0.2,inactive,–
CC#CC[N+](C)(C)CCCCCC,1.6,–,19.3% (active)
COC(=O)COc1ccc2c(c1C)O/C(=C\c1ccco1)C2=O,0.6,inactive,–
COc1cc(OC)cc(C2=Cc3ccccc3C(CC(=O)c3ccco3)N2c2ccc(-c3cnc(OC)nc3)cc2)c1 (stereo unspecified),1,inactive,–
CCOC(=O)[C@]12CCCC=C1N(Cc1ccc(Cl)cc1Cl)C(=O)[C@H](CC(=O)N1CCCCC1)C2,0.5,inactive,–
Cn1cnc(S(=O)(=O)N2C[C@@H](O)COC[C@@H]3O[C@H](CC(=O)NC4CCC4)CC[C@H]32)c1,3.2,inactive,–
COC(=O)c1c(-c2ccc(C)cc2)csc1N,2,inactive,–
CCCc1nc2ccccc2n1C(C)C(=O)NC(C)(C)C (stereo unspecified),3.7,inactive,–
Cc1cc(NC(=O)CCN2CCN(Cc3ccccc3)CC2)ccc1Br,0.5,inactive,–
CCCCCCc1cc2cc(-c3nnc(-c4ccccc4)o3)c(=O)oc2cc1O,56.6,–,197% (active)
CSCCC(NS(=O)(=O)/C=C/c1ccccc1)C(=O)N1CCC(C)CC1 (stereo unspecified),1,inactive,–
